From PubChem BioAssay AID624297 (National Center for Advancing Translational Sciences (NCATS), 2012) come the findings set out here.

Each structure is given as a SMILES string. Among all 340,000 compounds or so, about 6,200 (1.8%) were called active. Not shown: some 10% with an inconclusive outcome. The full list was thinned out, with actives kept by preference. A number with no mark means an inactive call. Calls follow the shape of the dose curve; as a rule, active = well fitted activation curve with a large enough effect; inconclusive = small, poorly fitted or top-dose-only effect; inactive = no such curve, though single readings can be large or run the other way.
Potency is read from the fitted curve at half-maximal effect.

A short description of this experiment: A quantitative high throughput screen for small molecules that induce DNA re-replication in SW480 colon adenocarcinoma cells. Also: nearly all actives have a fitted effect of over 55% in size. As to re-replication activation: % of control where 0% means no effect. Particulars: Hoechst DNA content imaging, 48 h; series mostly up to 46.1 µM; re-replication activation: at the top concentration. The method in brief:
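Image-based DNA-content assay: after two days of treatment, nuclei were labelled with the DNA dye Hoechst and imaged, and hits were compounds raising the count of nuclei showing high fluorescence intensity.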
As to `O=C(NOCc1ccccc1)c1cccc([N+](=O)[O-])c1`, the “re-replication activation” value was -38.1%. The same measure, in the same setting: in the case of `COc1ccccc1N1CCN(C(=O)c2cc(=O)c3cc(C)ccc3o2)CC1` it was 21.2%; in that of `CC(C)c1cc(N=O)cc(C(C)C)c1O`, 7.87%. With `COc1ccc(/C=C(\C#N)c2c[nH]c3ccccc23)cc1`, the Potency is 18.4 µM (active). As to `Cc1ccc(/C=N/NC(=S)Nc2cccc(S(=O)(=O)N(C)C)c2)o1`, the Potency was 23.1 µM (active).

Turning to `COc1ccc(CC(=O)N[C@@H]2c3cc(OC)c(OC)cc3C[C@H]2OCc2ccccc2)cc1`, the “re-replication activation” value was 4.24%. On the same count and under the same terms, in the case of `Cc1ccc(S(=O)(=O)N2CCN(C(=O)COC(=O)/C=C/c3cccc(Cl)c3)CC2)c(C)c1` it was -5.89%; in that of `Cc1ccc(Br)c(NS(=O)(=O)c2cccc(C(=O)N3CCNC(=O)C3)c2)c1`, -2.86%. `CCOC(=O)c1c(C)c(C(=O)NCCc2ccc(S(N)(=O)=O)cc2)c(C)n1CC`: the “re-replication activation” value is -3.88%. The same measure, in the same setting: in the case of `Cc1ccccc1OC/C(O)=C(\C#N)c1nc2ccccc2[nH]1` it was 10.2%; in that of `CN1CCOC1c1ccc(C2OCCN2C)cc1` (stereo not drawn), 0.917%. On the same count and under the same terms, to `O=C(NCCN1CCOCC1)c1ccc2c(c1)N(Cc1ccc(Cl)cc1)CCS2` belongs -2.43%. Turning to `Cc1ccc(C(=O)NCC(=O)NC2CC2)cc1`, the “re-replication activation” value was 6.41%.

`O=C1/C(=C\c2ccc(O)cc2)CCC1CNc1ccc(Cl)cc1` (stereo not drawn): the Potency was 16.4 µM (active). On to `COc1cc2c(cc1OC)CN(C(=O)c1cc(=O)c3ccccc3o1)CC2`, for which the Potency is 13 µM (active). Turning to `CCn1c(=N)c(S(=O)(=O)c2ccc(F)cc2)cc2c(=O)n3ccccc3nc21`, the Potency was 20.6 µM (active). Regarding `N#Cc1c(-c2ccccc2)cc(-c2ccccc2)nc1SCC(=O)O`, the “re-replication activation” value was -1.38%. The same measure, in the same setting: in the case of `CC(=O)CSc1nc(CCc2ccccc2)c(C#N)c(=O)[nH]1` it was 4.33% [at 1.84 µM]. On to `Cc1cc(=O)oc2cc(OCCC[n+]3ccccc3)ccc12`, for which the “re-replication activation” value is -9.83%. `CCCN(CC(=O)Nc1ccccc1C)C(=O)c1ccc(OCC(=O)N2CCOCC2)c(OCC)c1`: the “re-replication activation” value is -9.72%. The same measure, in the same setting: to `CCCCN1CC(COCc2ccccc2)OCCS1(=O)=O` (stereo not drawn) belongs 1.34%. Same read-out and setting: to `CCOC(=O)N1CCN(S(=O)(=O)c2ccc(OC)cc2)CC1` belongs 13.6%. For the compound `Oc1ccccc1C1=NN(c2ccccc2)C(c2ccccc2)C1` (stereo not drawn), the Potency was 8.2 µM (active). On to `CCCSc1ccc([C@H]2N[C@@](Cc3ccccc3)(C(=O)OC)[C@H]3C(=O)N(C)C(=O)[C@@H]23)cc1`, for which the “re-replication activation” value was 2.68%. Take `CC(OC(=O)c1ccc([N+](=O)[O-])cc1)C(=O)NCC1CCCCC1` (stereo not drawn): the “re-replication activation” value was -0.927%. Same read-out and setting: to `COc1cc(NC(=O)COC(=O)c2cc(S(=O)(=O)N3CCOCC3)ccc2F)cc(OC)c1` belongs 2.2%; to `Cc1noc(C)c1NC(=O)Nc1cccc2c1O[C@H](CN(C)S(=O)(=O)c1c(C)noc1C)[C@@H](C)CN([C@H](C)CO)C2=O`, 5.61%; to `O=C(CCNC(=O)c1ccccc1)Nc1nc2ccccc2s1`, 4.07%.
